About 83,000 compounds went through this panel and 20% of them were active in at least one assay; those are over-represented in the sample as a whole.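 Growth was measured after 48 h exposure to one concentration of compound in 96-well plates. Values under 10 count as active.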 A number with no mark means an inactive call. Calls of active or inactive are those of the source.
Experiments:
Assay in all cases: NCI-60 one-dose screen, 48 h (100 = growth as untreated, 0 = no growth, -100 = all killed)
[1] = system: EKVX NSCLC; settings: 10 µM unless noted
[2] = system: SN12C renal; settings: 10 µM unless noted
[3] = system: UO-31 renal; settings: 10 µM unless noted
[4] = system: TK-10 renal; settings: 10 µM unless noted
[5] = system: ACHN renal; settings: 10 µM unless noted
[6] = system: CAKI-1 renal; settings: 10 µM unless noted
[7] = system: A498 renal; settings: 10 µM unless noted
[8] = system: CCRF-CEM leukemia; settings: 10 µM unless noted
[9] = system: MOLT-4 leukemia; settings: 10 µM unless noted
[10] = system: SR leukemia; settings: 10 µM unless noted
[11] = system: RPMI-8226 leukemia; settings: 10 µM unless noted
[12] = system: OVCAR-8 ovarian; settings: 10 µM unless noted
[13] = system: OVCAR-5 ovarian; settings: 10 µM unless noted
[14] = system: OVCAR-4 ovarian; settings: 10 µM unless noted
[15] = system: SK-OV-3 ovarian; settings: 10 µM unless noted
[16] = system: IGROV1 ovarian; settings: 10 µM unless noted
[17] = system: OVCAR-3 ovarian; settings: 10 µM unless noted
[18] = system: HS 578T breast; settings: 10 µM
[19] = system: NCI/ADR-RES ovarian; settings: 10 µM unless noted

Row | Structure (SMILES) | growth [1] | growth [2] | growth [3] | growth [4] | growth [5] | growth [6] | growth [7] | growth [8] | growth [9] | growth [10] | growth [11] | growth [12] | growth [13] | growth [14] | growth [15] | growth [16] | growth [17] | growth [18] | growth [19]
1 | Cc1c(N)ccc(-c2ccc(N)c(C)c2S(=O)(=O)O)c1S(=O)(=O)O | 111% | 106% | 88% | 98.6% | 108% | 116% | 100% | 102% | 102% | 102% | 107% | 107% | 101% | 112% | 111% | 110% | 124% | 106% | 102%
2 | COC(=O)[C@H](Cc1ccc(O)cc1)NC(=O)[C@@H](OC)[C@@H]1Cc2cc3cc(OC4CC(OC5CC(O)C(O)C(C)O5)C(O)C(C)O4)c(C)c(O)c3c(O)c2C(=O)[C@H]1OC1CC(OC2CC(OC3CC(C)(O)C(O)C(C)O3)C(O)C(C)O2)C(O)C(C)O1 (stereo partly drawn) | 21.5% | 13.3% | 18.1% | 23.5% | 4.06% (active) | 69.5% | -63.2% (active) | 11.1% | -1.8% (active) | 9.7% (active) | -5.59% (active) | 9.74% (active) | 10.6% | 7.27% (active) | 20.7% | 31.2% | 5.52% (active) | -9.2% (active) | 85.6%
3 | COc1ccc(Nc2ncccc2NC(=O)c2cn(Cc3cccc(Oc4ccccc4)c3)nn2)cc1 | 86.6% | 92.3% | 63.7% | 99.6% | 99.5% | 87.3% | 81.5% | 91.4% | 65.3% | 74.2% | 86% | 87.5% | 105% | 78.7% | 103% | 98.8% | 92% | 95.7% | 76.6%
4 | O=C(NO)c1ccc(Cn2c(=O)n(CCc3ccccc3)c(=O)c3ccccc32)cc1 | 38.8% | 38.5% | 17.3% | 43.4% | 25.8% | 27.2% | 12.7% | 4.6% (active) | 3.88% (active) | 20% | 25.8% | 20.2% | 76.5% | 19.2% | 26.3% | 41% | 13.8% | 68.9% | 57.5%
5 | Cc1cc([C@@H](C)Nc2ccccc2C(=O)O)c2nc(N3CCOCC3)cc(=O)n2c1 | 61.7% | 44.1% | 15.7% | 42.6% | 46.3% | 18.9% | -36.7% (active) | 23.5% | 20.6% | 25% | 71.8% | 45.6% | 51.8% | 77.3% | -13.2% (active) | -4.69% (active) | 31.1% | – | 58.1%
6 | CCN(CC)CCCC(C)Nc1cc(-c2ccc(C(F)(F)F)cc2)c(C#N)c2nc3ccccc3n12 (stereo not drawn) | 35.6% | -30.3% (active) | -76.5% (active) | 68.2% | -65.2% (active) | 52.2% | 87.5% | -7.3% (active) | -28.2% (active) | -17.4% (active) | -19.9% (active) | 11.8% | 11.7% | -27.9% (active) | 74.3% | 26.1% | 93.5% | -19.1% (active) | 32.2%
7 | Cc1ccc(C(=O)Nc2ccc(CN3CCN(C)CC3)c(C(F)(F)F)c2)cc1C#Cc1cnc2cccnn12 | -84.4% (active) | -92.8% (active) | -93.6% (active) | -98.7% (active) | -100% (active) | -99.9% (active) | -96.8% (active) | -29.5% (active) | -62.3% (active) | -28.2% (active) | -45.5% (active) | -95.8% (active) | -81.9% (active) | -76.2% (active) | -94% (active) | -65.5% (active) | -95.9% (active) | – | -49.1% (active)
8 | COc1ccc(-c2ccc3ncc4c(c3c2)n(-c2ccc(N3CCNCC3)c(C(F)(F)F)c2)c(=O)n4C)cn1 | -77.1% (active) | -80.7% (active) | -90.9% (active) | -90.2% (active) | -97.5% (active) | -94.8% (active) | -79.2% (active) | -47.1% (active) | -50.8% (active) | -34.6% (active) | -46.3% (active) | -62.9% (active) | -80.6% (active) | -76.9% (active) | -83.9% (active) | -79.4% (active) | -91.1% (active) | – | -70% (active)
9 | Cc1ccc(N)cc1CN1C(=O)c2ccccc2C1=O | 105% | 103% | 70.1% | 88.3% | 106% | 105% | 96.5% | 92.4% | 94.9% | 87.4% | 99.3% | 101% | 104% | 110% | 94.2% | 105% | 117% | 106% | 107%
10 | Cc1cc(C2(c3ccc(O)c(C)c3)OS(=O)(=O)c3ccccc32)ccc1O | 111% | 101% | 64.7% | 111% | 108% | 97.6% | 94.2% | 101% | 91.1% | 97.2% | 99.3% | 107% | 110% | 107% | 111% | 105% | 119% | – | 109%
11 | Cn1cc(-c2cnn3c(N)c(Br)c([C@@H]4CCCNC4)nc23)cn1 | 58.7% | 37.6% | 28% | 33.4% | 19.8% | 17.3% | -8.93% (active) | 19.9% | 7.79% (active) | 4.1% (active) | 24.3% | 50.8% | 56.9% | 61.2% | 38.1% | 36.9% | 59.8% | – | 51.5%
12 | Nc1c(Cl)cccc1[N+](=O)[O-] | 104% | 103% | 90.4% | 125% | 104% | 104% | 101% | 101% | 99.6% | 104% | 100% | 102% | 102% | 111% | 108% | 112% | 111% | 87.8% | 102%
13 | CC(=O)C1=C(C)NC(SCc2nnc(-c3ccc(C)cc3)o2)=NC1c1ccc(F)cc1 (stereo not drawn) | 107% | 93.1% | 83.6% | 85.6% | 92% | 88% | 109% | 88.1% | 94.1% | 80.9% | 83.7% | 97% | 89.6% | 108% | 108% | 89% | 105% | 112% | 98.2%
14 | COc1cc2c(c(OC)c1)C1c3ccccc3NC(=O)N1CC2 (stereo not drawn) | 42.1% | 39% | 36.8% | 49.5% | 44.9% | 34.3% | -7.8% (active) | 10.7% | 30.6% | 13.2% | 16.4% | 44.3% | 48.6% | 50.4% | 52.8% | 60.2% | -6.26% (active) | 16.4% | 1.85% (active)
15 | COC(=O)Nc1nc2ccc(C(=O)c3ccc(N(C)C4COC4)cc3)cc2[nH]1 | 26.9% | 30.9% | 45.3% | 66% | 39% | 31.2% | 10% | 15.9% | 10.5% | 14.4% | 22.5% | 11% | 52.4% | 57.2% | 6.93% (active) | 28.5% | 31.9% | – | 12%
16 | CC(=O)CC1CCCC1c1ccc2ccccc2c1 (stereo not drawn) | 102% | 105% | 84.7% | 91.5% | 101% | 98.6% | 97.6% | 97.6% | 99.2% | 104% | 103% | 100% | 97.2% | 112% | 101% | 101% | 105% | 100% | 102%
